According to PubChem BioAssay (NCI):
Compounds without any hit were thinned out: in the full panel of roughly 83,000, 20% have a hit.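 Growth was measured after 48 h exposure to one concentration of compound in 96-well plates. Values under 10 count as active.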 Activity calls are given as the source filed them.

Key:
Experiment in all cases: NCI-60 one-dose screen, 48 h (100 = growth as untreated, 0 = no growth, -100 = all killed)
Conditions in all cases: 10 µM unless noted
SR leukemia = system: SR leukemia
RPMI-8226 leukemia = system: RPMI-8226 leukemia
OVCAR-5 ovarian = system: OVCAR-5 ovarian
OVCAR-4 ovarian = system: OVCAR-4 ovarian
SK-OV-3 ovarian = system: SK-OV-3 ovarian
IGROV1 ovarian = system: IGROV1 ovarian
OVCAR-3 ovarian = system: OVCAR-3 ovarian
HS 578T breast = system: HS 578T breast
NCI/ADR-RES ovarian = system: NCI/ADR-RES ovarian
T-47D breast = system: T-47D breast
BT-549 breast = system: BT-549 breast
SW-620 colon = system: SW-620 colon
MCF7 breast = system: MCF7 breast
HCT-116 colon = system: HCT-116 colon
HCC-2998 colon = system: HCC-2998 colon
KM12 colon = system: KM12 colon
MDA-MB-435 melanoma = system: MDA-MB-435 melanoma
OVCAR-8 ovarian = system: OVCAR-8 ovarian

Measured: growth

Nc1nc(N)c2c(n1)NC(c1ccc3c(c1)OCO3)CC(c1cccc(Nc3ccncc3)c1)=N2 (configuration not stated)
inactive: SR leukemia 53.1% | RPMI-8226 leukemia 80.5% | OVCAR-5 ovarian 114% | OVCAR-4 ovarian 98.7% | SK-OV-3 ovarian 90.9% | IGROV1 ovarian 79.7% | OVCAR-3 ovarian 90.9% | HS 578T breast 81.4% | NCI/ADR-RES ovarian 107% | T-47D breast 88.5% | BT-549 breast 117% | SW-620 colon 58% | MCF7 breast 63% | HCT-116 colon 43.7% | HCC-2998 colon 88.1% | KM12 colon 80%

CCOC(=O)CC1CSC(N/N=C(/C)c2cccc(C(F)(F)F)c2)=N1 (configuration not stated)
inactive: SR leukemia 99.6% | RPMI-8226 leukemia 111% | OVCAR-5 ovarian 105% | OVCAR-4 ovarian 94.1% | SK-OV-3 ovarian 96.1% | IGROV1 ovarian 94.5% | OVCAR-3 ovarian 105% | HS 578T breast 101% | NCI/ADR-RES ovarian 101% | T-47D breast 104% | BT-549 breast 85.6% | MDA-MB-435 melanoma 101% | SW-620 colon 104% | MCF7 breast 90.5% | HCT-116 colon 96.9% | HCC-2998 colon 101% | KM12 colon 97.7%

Cc1c(C)c2c(c(C)c1OC(=O)CCC(=O)[O-])CCC(C)(CCCCCCCCCCC[P+](c1ccccc1)(c1ccccc1)c1ccccc1)O2 (configuration not stated)
active: SR leukemia -25.5% | RPMI-8226 leukemia -47.7% | OVCAR-4 ovarian -1.74% | SK-OV-3 ovarian -27% | IGROV1 ovarian -13.1% | OVCAR-3 ovarian -76.4% | HS 578T breast -15% | T-47D breast -41.6% | BT-549 breast -60.2% | MDA-MB-435 melanoma -89% | SW-620 colon 9.14% | MCF7 breast -28.2% | HCT-116 colon -9.97% | KM12 colon -87.7%
inactive: OVCAR-5 ovarian 13.5% | NCI/ADR-RES ovarian 74.3%

O=C(Nc1ncc(Cc2cc(C(F)(F)F)ccc2Cl)s1)C(=S)N1CCOCC1
inactive: SR leukemia 92.1% | RPMI-8226 leukemia 81.9% | OVCAR-5 ovarian 94.7% | OVCAR-4 ovarian 84.5% | SK-OV-3 ovarian 92% | IGROV1 ovarian 84.3% | OVCAR-3 ovarian 105% | HS 578T breast 92.6% | NCI/ADR-RES ovarian 91.3% | T-47D breast 73.9% | BT-549 breast 99% | MDA-MB-435 melanoma 85.9% | SW-620 colon 93.2% | MCF7 breast 82% | HCT-116 colon 81.8% | HCC-2998 colon 101% | KM12 colon 97.7%

C=CCn1c(SCC(=O)Nc2ccc(C(=O)/C=C/c3ccc(Cl)cc3)cc2)nnc1-c1ccccc1
active: RPMI-8226 leukemia -16% | HCT-116 colon -78.6%
inactive: SR leukemia 82.5% | OVCAR-5 ovarian 95.3% | OVCAR-4 ovarian 85.2% | SK-OV-3 ovarian 98.2% | IGROV1 ovarian 89.1% | OVCAR-3 ovarian 90.2% | HS 578T breast 111% | NCI/ADR-RES ovarian 93.7% | T-47D breast 73% | BT-549 breast 71.3% | MDA-MB-435 melanoma 77.5% | SW-620 colon 98.4% | MCF7 breast 24.4% | HCC-2998 colon 96.4% | KM12 colon 85.2%

CNC(=O)c1cc(Oc2cccc3nc(NC(=O)Nc4ccc(F)cc4F)ccc23)ccn1
active: OVCAR-4 ovarian -63.4% | OVCAR-3 ovarian 0.213% | HS 578T breast 5.37% | HCT-116 colon -33.1%
inactive: SR leukemia 18% | RPMI-8226 leukemia 30.4% | OVCAR-8 ovarian 13.9% | OVCAR-5 ovarian 70.3% | NCI/ADR-RES ovarian 22.5% | T-47D breast 21% | BT-549 breast 45.5% | MDA-MB-435 melanoma 32.6% | SW-620 colon 59.7% | MCF7 breast 37.8% | HCC-2998 colon 70.2% | KM12 colon 57.7%

CCCC[N+]1(C)CCN=C1Cc1ccccc1 (configuration not stated)
inactive: SR leukemia 94.4% | RPMI-8226 leukemia 75.7% | OVCAR-8 ovarian 97.2% | OVCAR-5 ovarian 103% | OVCAR-4 ovarian 109% | OVCAR-3 ovarian 103% | HS 578T breast 97.7% | NCI/ADR-RES ovarian 107% | T-47D breast 101% | MDA-MB-435 melanoma 104% | SW-620 colon 98.4% | MCF7 breast 100% | HCT-116 colon 101% | HCC-2998 colon 93.7% | KM12 colon 118%

C[C@@H]1N=C(c2ccc(Cl)cc2Cl)Nc2nc3ccccn3c2C1=O
inactive: SR leukemia 33% | RPMI-8226 leukemia 75.2% | OVCAR-5 ovarian 91.2% | OVCAR-4 ovarian 89.5% | SK-OV-3 ovarian 50.1% | IGROV1 ovarian 41.9% | HS 578T breast 52% | NCI/ADR-RES ovarian 44.5% | T-47D breast 64.3% | BT-549 breast 55.6% | SW-620 colon 25.2% | MCF7 breast 16.8% | HCT-116 colon 28.1% | HCC-2998 colon 75.4% | KM12 colon 23.8%
active: OVCAR-3 ovarian 2.44%

C=CN(C(=O)N1CCN(c2cc3c(cc2F)c(=O)c(C(=O)O)cn3C2CC2)CC1)c1nc(-c2ccc(C)cc2)cs1
active: RPMI-8226 leukemia 7.02% | SK-OV-3 ovarian -5.97% | OVCAR-3 ovarian 5.61% | MCF7 breast 7.94%
inactive: SR leukemia 13.7% | OVCAR-5 ovarian 38.5% | OVCAR-4 ovarian 23.3% | IGROV1 ovarian 22.4% | HS 578T breast 13.8% | NCI/ADR-RES ovarian 44.9% | T-47D breast 36.3% | BT-549 breast 11.9% | MDA-MB-435 melanoma 22.1% | SW-620 colon 20.8% | HCT-116 colon 10.9% | HCC-2998 colon 39% | KM12 colon 21.9%
